Laboratory results as given in PubChem BioAssay (NCI).
Compounds without any hit were thinned out: in the full panel of roughly 83,000, 20% have a hit.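 Step 1: grow cells in 96-well plates. Step 2: add test compound at a single concentration. Step 3: incubate 48 h. Step 4: record percent growth.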 Active and inactive are the calls of the source. Rule for the calls: active = growth percent below 10; inactive = the rest.

Key:
Experiment in all cases: NCI-60 one-dose screen, 48 h (100 = growth as untreated, 0 = no growth, -100 = all killed)
Details in all cases: 10 µM unless noted
[1] = system: SR leukemia
[2] = system: RPMI-8226 leukemia
[3] = system: OVCAR-8 ovarian
[4] = system: OVCAR-5 ovarian
[5] = system: OVCAR-4 ovarian
[6] = system: SK-OV-3 ovarian
[7] = system: IGROV1 ovarian
[8] = system: OVCAR-3 ovarian
[9] = system: HS 578T breast
[10] = system: MOLT-4 leukemia

Measured: growth

COC(=O)[C@@H](C[C@H](Cc1ccccc1)NC(=O)c1csc([C@@H](C[C@H](C(C)C)N(C)C(=O)[C@@H](NC(=O)[C@H]2CCCCN2C)C(C)C)OC(C)=O)n1)NC(=O)OCc1ccccc1
inactive: [3] 13.3% [9.5 µM] | [4] 42.2% [9.5 µM] | [5] 46.2% [9.5 µM] | [6] 12.4% [9.5 µM] | [7] 13.2% [9.5 µM] | [9] 12.9% [9.5 µM]
active: [1] -23.3% [9.5 µM] | [2] -9.01% [9.5 µM] | [8] -23.7% [9.5 µM]

Nc1nc([Se])c2ncn(C3OC(CO)C(O)C3O)c2n1 (stereo not drawn)
active: [10] 7.08%
inactive: [2] 23.9% | [3] 55.8% | [4] 60.8% | [5] 79.5% | [6] 77.7% | [8] 104% | [9] 75.4%

CCN(CCO)C(Cc1ccccc1)c1ccccc1 (stereo not drawn)
inactive: [1] 116% | [2] 98.9% | [3] 109% | [4] 93% | [5] 102% | [6] 110% | [7] 97.4% | [8] 109% | [9] 105%

CCOP1(=O)CC(C)=C(Cl)C(P(=O)(OCC)OCC)C1 (stereo not drawn)
inactive: [10] 106% | [2] 107% | [3] 84.3% | [4] 82.9% | [5] 92.4% | [6] 98.8% | [8] 94.5% | [9] 103%

COc1ccc(C(O)(C(=O)O)c2ccc(OC)cc2)cc1
inactive: [1] 102% | [2] 78.2% | [3] 93.3% | [4] 103% | [5] 97.8% | [6] 99.1% | [7] 87.5% | [8] 106% | [9] 94.6%

COC1=CC(=O)O[C@@H](/C=C/c2ccc3c(c2)OCO3)C1
inactive: [10] 91% | [2] 49.9% | [3] 99.3% | [4] 95.7% | [6] 110% | [7] 99.2% | [8] 153% | [9] 95.1%

C[C@@]1(CCCCCCCCCc2ccc(O)cc2)C[C@]2(C)OC(=O)C[C@@H]2OO1
inactive: [10] 78% | [2] 83% | [3] 94.5% | [4] 94.7% | [5] 85.5% | [6] 122% | [8] 126% | [9] 92.9%
active: [7] -51.3%

CC(CC1CCCCC1)NCc1ccccc1 (stereo not drawn)
inactive: [1] 105% | [2] 106% | [3] 106% | [4] 91.1% | [5] 113% | [6] 111% | [7] 107% | [8] 105% | [9] 98.5%

CC(=O)c1ccc(C(=O)NCC2CCC3(CC2)OOC2(CCCCC2)OO3)cc1
inactive: [1] 39% | [2] 69.3% | [3] 84.6% | [4] 70% | [5] 75.4% | [6] 99.6% | [7] 12.2% | [8] 83% | [9] 102%

C=CC[PH+](c1ccccc1)c1ccccc1.C=CC[PH+](c1ccccc1)c1ccccc1.[Cl][Pt][Cl]
inactive: [3] 20% | [4] 96.1% | [5] 39.7% | [6] 99.1% | [9] 55.8%
active: [1] 1.56% | [2] -12.1% | [7] -17.4% | [8] -9.31%

CC1(C)N=C(N)N=C(N)N1c1cccc(CCCCc2ccc(Cl)c(S(=O)(=O)F)c2)c1
inactive: [10] 38.3% | [2] 45.7% | [3] 19.4% | [4] 49.6% | [5] 50.5% | [6] 72.8% | [8] 47.1% | [9] 83.9%

O=C1C(Cl)=C(N2CCOCC2)C(=O)c2ccccc21
active: [1] -37.1% | [2] -3.69% | [7] -47.2% | [8] -58.3%
inactive: [3] 68.2% | [4] 119% | [5] 37.7% | [6] 110% | [9] 116%

CCOC(=O)C(Cc1ccc(N(CCCl)CCCl)cc1)NC(=O)C(CC(C)C)NC(C)=O (stereo not drawn)
inactive: [2] 21% | [3] 32.6% | [4] 36.8% | [6] 53.3% | [7] 22.5% | [9] 108%
active: [1] -13.9% | [5] -16.2% | [8] -34.4%

CC1(C)N=C(N)N=C(N)N1c1ccc(CCCCc2ccc(Cl)c(S(=O)(=O)F)c2)c(Cl)c1
active: [10] -33.1% | [2] -24.2% | [3] 5.53%
inactive: [4] 44.9% | [5] 35.8% | [6] 57.4% | [8] 29.5% | [9] 75.3%

CCCCCSC1C2C(=O)C(Br)=CC13CCNc1c(O)c4c5c(c13)=[N+]2CCC=5C=N4 (stereo not drawn)
active: [1] -14.1% | [2] -17% | [3] -30.2% | [4] -55.2% | [5] -88.6% | [6] -2.42% | [7] -64.6% | [8] -79.5% | [9] 4.01%

O=C(N/N=C\c1ccc(N(CCCl)CCCl)cc1Cl)c1cccnc1
active: [4] -3.04%
inactive: [1] 99.5% | [2] 82.4% | [3] 96% | [5] 53.7% | [6] 95.3% | [7] 37% | [8] 57.6% | [9] 119%

CCCCCCCOC(C(=O)OCCN(CC)CC)(c1ccccc1)c1ccccc1
inactive: [10] 70.3% | [2] 72.4% | [3] 104% | [4] 91.3% | [5] 81.6% | [6] 104% | [7] 68.7% | [8] 94.1% | [9] 94.5%

CC(=O)OCC1O[C@@H]([S-])C(OC(C)=O)[C@H](OC(C)=O)[C@@H]1OC(C)=O.[Au+].c1ccc(CN2[CH-]N(Cc3ccccc3)C(c3ccccc3)=C2c2ccccc2)cc1
inactive: [10] 11.2% | [3] 53.2% | [4] 93% | [5] 60.2% | [6] 56.9% | [7] 14.3% | [9] 43.5%
active: [2] -2.4% | [8] -18.5%

O=[N+]([O-])c1cc([N+](=O)[O-])c(Nn2c3ccccc3c3ccccc32)c([N+](=O)[O-])c1
active: [1] 1.48% | [2] -20.5% | [3] 5.97% | [5] 6.45% | [6] -17.2% | [9] 5.42%
inactive: [4] 29.4% | [7] 22.8% | [8] 12.4%

COC(=O)[C@@H](C)C[C@H](Cc1ccccc1)NC(=O)c1csc([C@@H](C[C@H](C(C)C)N(C)C(=O)[C@@H](NC(=O)[C@H]2CCCCN2C)C2CC2)OC(C)=O)n1
active: [1] 2.03% | [8] -4.55%
inactive: [2] 34.9% | [3] 22.2% | [4] 73% | [5] 57.4% | [6] 21.9% | [7] 30.8% | [9] 35.7%

COc1cccc2c1c(C(=O)C(=O)Nc1cc(C)no1)cn2Cc1ccc(F)cc1
active: [8] 3.35%
inactive: [10] 32.5% | [2] 20.7% | [3] 81.7% | [4] 76.1% | [5] 90.9% | [6] 102% | [7] 37% | [9] 53.3%

C=C1C(=O)O[C@H]2[C@H]1CC/C(COC(=O)C(=O)c1cn(Cc3ccccc3)c3ccccc13)=C\CC[C@@]1(C)O[C@@H]21
active: [1] 4.96% | [2] -36.2% | [3] -2.2% | [4] -32.6% | [5] 7.79% | [7] -85.5% | [8] -82.7% | [9] 5.95%
inactive: [6] 86.9%

O=C(Nc1ccc(Br)cc1)c1cc(Br)cc(Br)c1O
inactive: [10] 62.2% | [3] 11.1% | [5] 19.7% | [7] 19.4% | [8] 32.9% | [9] 43.4%
active: [2] -10.1% | [4] 9.56% | [6] -11.7%

COc1ccc(C2=CC(c3ccc(OC)c(OC)c3)c3c(c4ccccc4oc3=O)O2)cc1OC (stereo not drawn)
active: [2] -48.5% | [8] -16.3% | [9] -5.68%
inactive: [10] 11.9% | [3] 36.2% | [4] 60.2% | [5] 42.8% | [6] 25.6%

CCOC(=O)[C@@H](C)C[C@H](Cc1ccccc1)NC(=O)c1csc([C@@H](C[C@H](C(C)C)N(C)C(=O)[C@@H](NC(=O)[C@H]2CCCCN2C)C(C)(C)C)OC(C)=O)n1
active: [1] 3.63% | [3] 6.71% | [8] -6.79% | [9] 6.42%
inactive: [2] 11.9% | [4] 32.3% | [5] 42.7% | [6] 13.2% | [7] 18.1%

COc1cccc(/C=C/[N+](=O)[O-])c1
active: [1] -21.6% | [2] -21.2%
inactive: [3] 79.6% | [4] 92.8% | [5] 104% | [6] 94.4% | [7] 55.8% | [8] 75.2% | [9] 95%
